# Results taken from paper PMC4336329 (PLoS ONE, 2015).
# About 2,200 (0.71%) of roughly 310,000 compounds showed an effect of 50% or more. Effects have a minus sign here. This is one part of a sample in which strong results are shown more often than they occur.
# Molecular target: human ether-à-go-go-related gene (hERG) potassium channel (human, UniProt Q12809)
# Test: primary screen, population patch clamp on CHO cells stably expressing hERG; higher = less effect of the substance
# Chain of human ether-à-go-go-related gene (hERG) potassium channel (Q12809 whole entry, looked up): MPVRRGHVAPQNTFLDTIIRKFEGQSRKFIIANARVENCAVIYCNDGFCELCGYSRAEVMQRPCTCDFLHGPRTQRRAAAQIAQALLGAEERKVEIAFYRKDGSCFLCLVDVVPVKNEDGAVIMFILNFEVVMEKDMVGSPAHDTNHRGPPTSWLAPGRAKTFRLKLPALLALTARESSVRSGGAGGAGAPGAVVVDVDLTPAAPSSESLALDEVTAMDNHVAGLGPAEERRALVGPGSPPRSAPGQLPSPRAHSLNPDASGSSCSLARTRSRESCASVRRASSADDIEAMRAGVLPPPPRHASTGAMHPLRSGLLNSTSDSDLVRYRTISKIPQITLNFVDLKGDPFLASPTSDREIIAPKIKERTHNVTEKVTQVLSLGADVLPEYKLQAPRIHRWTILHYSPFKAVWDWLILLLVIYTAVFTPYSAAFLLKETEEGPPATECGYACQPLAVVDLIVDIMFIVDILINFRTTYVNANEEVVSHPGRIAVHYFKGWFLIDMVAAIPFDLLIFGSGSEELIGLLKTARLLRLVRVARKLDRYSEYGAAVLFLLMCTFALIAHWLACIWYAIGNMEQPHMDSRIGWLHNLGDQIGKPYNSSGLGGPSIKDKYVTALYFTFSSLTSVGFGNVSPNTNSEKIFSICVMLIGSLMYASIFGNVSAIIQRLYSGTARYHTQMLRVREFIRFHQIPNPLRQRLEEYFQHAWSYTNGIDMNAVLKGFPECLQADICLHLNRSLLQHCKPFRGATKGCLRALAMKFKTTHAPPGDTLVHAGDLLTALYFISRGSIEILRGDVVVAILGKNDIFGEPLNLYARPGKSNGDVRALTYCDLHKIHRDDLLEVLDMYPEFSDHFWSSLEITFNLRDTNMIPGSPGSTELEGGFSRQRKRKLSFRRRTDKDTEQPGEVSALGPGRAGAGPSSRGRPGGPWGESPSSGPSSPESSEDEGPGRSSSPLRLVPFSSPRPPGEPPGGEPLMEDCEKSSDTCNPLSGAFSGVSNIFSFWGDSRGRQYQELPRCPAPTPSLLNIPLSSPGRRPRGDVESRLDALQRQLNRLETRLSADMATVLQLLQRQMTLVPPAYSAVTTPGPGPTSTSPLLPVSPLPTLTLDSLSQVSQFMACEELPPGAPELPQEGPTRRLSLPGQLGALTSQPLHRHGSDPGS
row,SMILES,"hERG current change (%, negative = inhibition) at 1uM"
1,OCCC1CN(CCCc2ccccc2)CCN1Cc1ccccc1 (stereo not drawn),-35.6%
2,Cc1cccn2c(=O)c3cc(C(=O)NCCN4CCOCC4)c(=N)n(CCN4CCOCC4)c3nc12,12.2%
3,O=C(CN1CCN(CC(=O)Nc2cccc(F)c2)CC1)Nc1ccc(-c2ccccc2)cc1,13.6%
4,CSc1nnc2c3cc(C)ccc3n(Cc3ccccc3)c2n1,10.3%
5,COc1ccc(Nc2nc(N)c(C(=O)c3ccc(OC)cc3)s2)cc1,-5.28%
6,Cc1ccc(CN2CCN(CC(=O)N=Nc3c(O)[nH]c4ccccc34)CC2)cc1,-75.3%
7,Cc1cc(N)n(-c2cc(C)c3ccccc3n2)n1,9.59%
8,O=C(Nc1ccc(-c2csc(Nc3ccccc3)n2)cc1)c1cc([N+](=O)[O-])cc(C(F)(F)F)c1,4.72%
9,CCOC(=O)C1CCN(S(=O)(=O)c2ccc3[nH]c(=O)oc3c2)CC1,3.58%
10,CCOc1ccc(CN2CCN(Cc3ccon3)CC2CCO)cc1 (stereo not drawn),-33.5%
11,c1ccc(CCn2c(SCc3ccccc3)nnc2-c2ccncc2)cc1,-12.4%
12,CCCNC(=O)c1cc(S(=O)(=O)N2CCCCC2)ccc1N1CCOCC1,-9.91%
13,O=[N+]([O-])c1ccc(CN2CCCCCC2)cc1,-0.361%
14,Fc1ccc(CSc2ccc3nnc(-c4ccccn4)n3n2)cc1,-92.9%
15,Cc1cc(N2CCN(C(c3ccccc3)c3ccccc3)CC2)n2ncnc2n1,8.18%
16,CCOC(=O)C1(CCc2ccccc2)CCN(Cc2cccc3nccnc23)CC1,-19.3%
17,CCCS(=O)(=O)N1CCN(C(=O)COc2ccc(OC)cc2)CC1.O=C(O)C(=O)O,11.7%
18,COC(=O)C1=NN(N=O)C2(CC(=O)N(c3cc(C)cc(C)c3)C2=O)C1 (stereo not drawn),9.48%
19,O=C(/C=C/c1ccccc1Cl)c1cccnc1,6.53%
20,CCCCN(C)CCN1C(=O)C2C(C(=O)Nc3ccc(OC)cc3)C3C=CC2(O3)C1C(=O)NC1CCCCC1 (stereo not drawn),3.44%
21,CC(C)CCCN1C(Nc2ccccc2)=NC[C@@H]1C,-0.21%
22,CCN(c1ccccc1)S(=O)(=O)c1ccc(F)cc1,8.48%
23,CCOC(=O)C1(CCCc2ccccc2)CCN(C(=O)CSC)CC1,3.88%
24,NC(=O)C1CCN(CC(=O)Nc2ccccc2C(=O)NC2CC2)CC1,10.7%

row,SMILES,"hERG current change (%, negative = inhibition) at 1uM"
1,CCOC(=O)C1(CCc2ccccc2)CCN(Cc2ccn[nH]2)CC1,-43.8%
2,O=C(CNC(=O)c1nc[nH]c1C(=O)NCC(=O)OCc1ccccc1)OCc1ccccc1,10.3%
3,COc1ccc(N2CCN(C(=O)c3ccc(C)cc3)CC2)c([N+](=O)[O-])c1,-29.7%
4,COc1cc(CN2CCC(CO)(CCOc3ccccc3)CC2)cc(OC)c1OC,3.71%
5,O=C(CCS(=O)(=O)c1cccs1)Nc1ccc(C(=O)NC2CCN(Cc3ccccc3)CC2)cc1,7.84%
6,CCN(CC)CCNCc1cc(Br)ccc1OCC(=O)NCc1ccccc1.Cl,-54.6%
7,COc1cc(CN2CCC(n3nccc3NC(=O)CCCc3ccccc3)CC2)ccc1O,-5.54%
8,COc1cc(/C=C2/SC(=S)N(CC(=O)O)C2=O)ccc1OC(=O)c1ccco1,7.62%
9,COc1ccc(C(=O)NC2CC2)cc1OC1CCN(Cc2cnn(C)c2)CC1,6.61%
10,Cc1ccc(Cn2c(SCCN3CCCCC3)nc3c2c(=O)n(C)c(=O)n3C)cc1,-67.1%
11,Cc1cc(C)n2c(Br)c(CSc3nc4ccccc4s3)nc2n1,-19.3%
12,Cc1ccccc1C(=O)NNC(=S)Nc1cccc(C(F)(F)F)c1,13.2%
13,COC(=O)C(NC(=O)c1c(C)nn(C)c1Cl)c1ccccc1 (stereo not drawn),14.2%
14,Nc1nc(N2CCOCC2)nc2ccccc12,-8.34%
15,O=C1CC2(CCN(C(=O)COc3ccccc3)CC2)Oc2ccccc21,-21.4%
16,CSc1cccc(NS(=O)(=O)c2ccc(F)cc2)c1,7.73%
17,COc1ccc(C)cc1S(=O)(=O)NCC(c1ccc2c(c1)OCO2)N1CCOCC1 (stereo not drawn),5.86%
18,Cc1cc(C(=O)NC2CCCc3c2cnn3-c2ccc(C)c(C)c2)no1 (stereo not drawn),1.86%
19,COc1ccc(CNC(=O)c2ccccc2C(=O)O)cc1,0.458%
20,COC(=O)c1ccc(CN2CCC(CO)(CCOc3ccccc3)CC2)cc1,-81.7%
21,CCOC(=O)C(C)n1cnc2c1c(=O)[nH]c(=O)n2C (stereo not drawn),8.76%
22,O=C(Oc1ccc(-c2nccc(-c3ccccn3)n2)cc1)c1cccc(C(F)(F)F)c1,5.53%
23,CN1CCN(C(=O)/C(C#N)=C/c2ccc(F)cc2)CC1.Cl,1.43%
24,O=Nc1c(O)[nH]c2ccc(Cl)cc12,4.46%

row,SMILES,"hERG current change (%, negative = inhibition) at 1uM"
1,CCN1CCN(c2nc(-c3cccnc3)nc3ccccc23)CC1.Cl,-18.4%
2,COc1ccc(CN2CCN(C(C)C(=O)N3CCc4ccccc43)CC2)cc1OC (stereo not drawn),-52.3%
3,CCCCN(CCCC)CCNC(=O)c1cn(CC)c2ccc(S(=O)(=O)N(C)C3CCCCC3)cc2c1=O,-84.2%
4,Cc1ccc(-n2nnnc2SCC(=O)NCC2(N3CCCCC3)CCCCC2)c(C)c1,-201%
5,CC1CCN(CCCNC(=O)CCc2nnc3n(CCc4ccccc4)c(=O)c4ccccc4n23)CC1,-52.4%
6,O=C(CCc1ccc(S(=O)(=O)NCCc2ccccc2)cc1)NCc1ccco1,6%
7,Cc1ccc([N+](=O)[O-])cc1NC(=O)c1ccccc1,0.0028%
8,CCOc1ccc2oc(C(=O)NCc3ccccc3CN3CCCC3)c(C)c2c1,-12.2%
9,N=c1c2c(-c3ccccc3)c(-c3ccccc3)n(Cc3ccco3)c2ncn1CCCO,-34.5%
10,O=C(CSc1nnc(-c2cccnc2)n1Cc1ccco1)NCc1ccc2c(c1)OCO2,-20.4%
11,CCc1nnc(N2C(=N)SCC2=O)s1,4.71%
12,COc1ccccc1NC(=S)NC1CCCC1,14.8%
13,COc1ccccc1CN1CCCC(C(=O)c2ccccc2SC)C1 (stereo not drawn),-27.3%
14,O=C(COc1ccccc1)NNc1c2ccccc2nc2ccccc12,4.4%
15,COc1ccc(S(=O)(=O)Nc2ccc(-c3ccc(N4CCCC4)nn3)cc2)cc1C,11.6%
16,CCOc1ccc2[nH]c3nc(SCC(=O)OC(C)C)nnc3c2c1,14.6%
17,CS(=O)(=O)Nc1ccc(Cc2noc(-c3ccc4[nH]cc(CCN)c4c3)n2)cc1.O,18.4%
18,Cc1ccc(C(=O)N/C(=C\c2cn(S(=O)(=O)N(C)C)c3ccccc23)C(=O)N2CCCC2)cc1,16%
19,NC1=Nc2cccc3cccc1c23,12.8%
20,C/C(=N/NC(=O)CN1CCN(Cc2ccccc2)CC1)c1ccc([N+](=O)[O-])cc1,-72.9%
21,CCCCCCn1cc(C(=O)O)c(=O)c2ccccc21,-84.4%
22,COc1ccc(CN2CCN(CCCc3ccccc3)C(CCO)C2)c(OC)c1 (stereo not drawn),-39.7%
23,O=C(C1CCN(C2CCN(C/C(Cl)=C/c3ccccc3)CC2)CC1)N1CCOCC1,-33.8%
24,COc1ccc(N2CCN(CCCNC(=O)c3cc4sccc4n3C)CC2)cc1,-77.7%

row,SMILES,"hERG current change (%, negative = inhibition) at 1uM"
1,CN(Cc1ccccc1)C(=O)c1nn2cccnc2c1Cl,13.2%
2,O=C1c2ccccc2C(=O)N1Cc1cccnc1,15.6%
3,CCOC(=O)n1c(=O)n(Cc2ccccc2Cl)c2ccccc21,10.3%
4,CCOc1cccc2sc(N(CCCN(C)C)C(=O)Cc3ccccc3)nc12.Cl,-83.7%
5,CCn1nc(C(C)C)cc1C(=O)N1CCCC(CO)(Cc2ccc(F)cc2F)C1 (stereo not drawn),5.81%
6,COc1ccc(CNC(=O)C2(CC3CC(c4ccccc4)=NO3)CCN(C(=O)Cc3ccc(F)cc3)CC2)cc1 (stereo not drawn),12.8%
7,O=C(CN1CCN(S(=O)(=O)N2CCCCCC2)CC1)Nc1ccc(F)cc1,-75.1%
8,CCN(CC)CCN(C(=O)c1ccc([N+](=O)[O-])cc1)c1nc2c(OC)cccc2s1.Cl,-53.4%
9,Cc1ccc(N2CC(C(=O)N3CCC4(CC3)CC(=O)c3ccccc3O4)CC2=O)cc1C (stereo not drawn),-6.22%
10,CCOCc1c(C(=O)NC2CCCCCC2)oc2ccccc12,-1.11%
11,COc1ccc(Nc2nc(NCCCN3CCOCC3)nc(N)c2[N+](=O)[O-])cc1,3.71%
12,Cc1onc(-c2c(Cl)cccc2Cl)c1C(=O)Nc1ccc(Cl)cn1,11.3%
13,Nc1ncnc(Nc2c(F)cccc2F)n1,7.67%
14,CCOCCn1c(=O)c2c(nc3n2CC(C)CN3CCc2ccccc2)n(C)c1=O (stereo not drawn),-58.9%
15,COc1ccc(CCN2CCCC(CN(C)C(=O)c3ccoc3)C2)cc1 (stereo not drawn),-32.6%
16,CC(C)C[C@H](NC(=O)c1[nH]cnc1C(=O)N[C@@H](Cc1ccccc1)C(=O)OCc1ccccc1)C(=O)OCc1ccccc1,10.2%
17,CCCCn1c2c(c(=N)c3c1CCC3)CCC2.I,5.32%
18,O=C(Nc1ccccc1)C1CCN(C(=O)c2ccc([N+](=O)[O-])cc2)CC1,-67%
19,O=C(NC1CCCN(c2ccc(C(F)(F)F)cn2)C1)c1ccncc1 (stereo not drawn),-51.8%
20,Cn1c(CCN2CCCCC2)nc2cc(NS(=O)(=O)c3ccc(Cl)cc3)ccc21,-59.1%
21,Cc1ccc(C)c(NC(=O)Cn2nc(-c3ccccc3)nc2-c2ccccc2)c1,16.6%
